From PubChem BioAssay (Tox21) come the findings set out here.

Experiment [1] can be described thus: A CellTox Green Cytotoxicity Assay to monitor cytotoxicity in HEK293 cells - 8 hour (AID 1224884). Also: nearly all actives have a fitted effect of over 35% in size. The gist of the method: (§1)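 Read-out: fluorescence of a cell-impermeant cyanine dye staining DNA of dead cells, proportional to cytotoxicity. HEK293, 600 cells/well with reagent, compound (23 nL DMSO) added after 5 h; reads at 0, 8, 16, 24, 32, 40 h.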
A short description of experiment [2]: qHTS RealTime-Glo MT Cell Viability Assay in HepG2 cells - 16 hour (AID 1224885). Also: nearly all actives have a fitted effect of over 50% in size. Put shortly: (§2)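 Viability was tracked continuously by NanoLuc luminescence from prosubstrate reduced by living HepG2 cells, at successive time points over 40 h of compound exposure. Cells with reagent were preincubated 5 h at 37 °C before compound addition.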
The nature of experiment [3]: qHTS RealTime-Glo MT Cell Viability Assay in HEK293 cells - 24 hour (AID 1224886). Also: top concentration of the series differs between compounds; nearly all actives have a fitted effect of over 50% in size. The gist of the method: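 Viability tracked continuously by luminescence as live cells reduce a prosubstrate for NanoLuc; HEK293 cells preincubated 5 h, compound-treated at 37 C, and read at 0, 8, 16, 24, 32 and 40 h.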
Experiment [4] can be described thus: qHTS RealTime-Glo MT Cell Viability Assay in HEK293 cells - 8 hour (AID 1224887). Also: top concentration of the series differs between compounds; nearly all actives have a fitted effect of over 50% in size. Put shortly:
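Luminescence readout at each listed time point; HEK293, 600 cells/well, RealTime-Glo MT reagent added with cells; compounds pinned (23 nL in DMSO) after 5 h at 37 C; continuous culture at 37 C.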

The nature of experiment [5]: A CellTox Green Cytotoxicity Assay to monitor cytotoxicity in HEK293 cells - 16 hour (AID 1224888). Also: nearly all actives have a fitted effect of over 35% in size. The gist of the method:
as §1

The nature of experiment [6]: qHTS RealTime-Glo MT Cell Viability Assay in HepG2 cells - 0 hour (AID 1224889). Also: nearly all actives have a fitted effect of over 50% in size. The gist of the method:
as §2

Experiment [7] is described as follows: A CellTox Green Cytotoxicity Assay to monitor cytotoxicity in HepG2 cells - 8 hour (AID 1224890). Also: nearly all actives have a fitted effect of over 45% in size. The gist of the method:
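HepG2, 600 cells/well premixed w/ CellTox Green; 5 h settle, 37 C/5% CO2; pintool cpd add (DMSO); 37 C, 40 h; fluorescence read at 0, 8, 16, 24, 32, 40 h.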

Experiment [8] is described as follows: qHTS assay to identify small molecule antagonists of the androgen receptor (AR) signaling pathway using the MDA cell line in the presence of 0.5 nM R1881 - cell viability counter screen (AID 1259242). Also: nearly all actives have a fitted effect of over 45% in size. Put shortly:
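Live-cell protease fluorescence, CellTiter-Fluor, 30 min at 37C. Cells: MDA-kb2, 3,000/well, preincubated 5 hr. Compounds plus 0.5 nM R1881 final, 16 hr, 37C, 0% CO2.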

Experiment [9] concerns the target Androgen receptor (Homo sapiens) (UniProt P10275). Briefly: qHTS assay to identify small molecule antagonists of the androgen receptor (AR) signaling pathway using the MDA cell line in the presence of 0.5 nM R1881 (AID 1259243). Also: nearly all actives have a fitted effect of over 50% in size. The gist of the method: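 MDA-kb2, MMTV-luc (AR/GR elements); 3,000 cells/well; cpd + 0.5 nM R1881 final; 16 hr 37C, 0% CO2; ONE-Glo 30 min RT; luminescence.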

In experiment [10] the target is Estrogen receptor (Homo sapiens) (UniProt P03372). Briefly: qHTS assay to identify small molecule antagonists of the estrogen receptor alpha (ER-alpha) signaling pathway using the BG1 cell line in the presence of 0.1 nM 17-beta-estradiol (AID 1259244). Also: nearly all actives have a fitted effect of over 50% in size. Put shortly:
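Luminescence after ONE-Glo (30 min, room temperature) measured ERE-luciferase activity in VM7Luc4E2 cells treated 22 h with compound and 0.1 nM final 17beta-estradiol as stimulator.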

Experiment [11] can be described thus: qHTS assay to identify small molecule HDAC inhibitors (AID 1259364).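 Also: wild-type HCT-116 cells with endogenous class I/II HDAC activity; top concentration of the series differs between compounds; nearly all actives have a fitted effect of over 45% in size.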 The gist of the method:
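HCT-116 (wild type), 1,500 cells/well, overnight; compound 2 hr 37C 5% CO2; HDAC-Glo I/II reagent 30 min RT; luminescence readout.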

The nature of experiment [12]: qHTS assay to identify small molecule HDAC inhibitors - cell viability counter screen (AID 1259365). The gist of the method: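 Viability readout: CellTiter-Glo luminescence. Wild-type HCT-116 cells, 2hr compound treatment following overnight attachment at 37 C.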
Experiment [13] can be described thus: qHTS assay to identify small molecule agonists of the sonic hedgehog signaling (Shh) pathway - cell viability counter screen (AID 1259366). Also: nearly all actives have a fitted effect of over 50% in size. The gist of the method:
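Viability measured fluorometrically (CellTiter-Fluor, 1hr, 37C) in 3T3 Gli1-Luc reporter cells after 23hr compound exposure within a 24hr incubation at 37C/5% CO2.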

Experiment [14] is described as follows: qHTS assay to identify small molecule antagonists of the sonic hedgehog signaling (Shh) pathway - cell viability counter screen (AID 1259367). Also: nearly all actives have a fitted effect of over 55% in size. Put shortly:
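Viability was read by CellTiter-Fluor fluorescence in the same wells, reagent added 23 hr into compound treatment and incubated 1 hr at 37C. The 3T3 Gli1-Luc reporter cells (2,000/well) received conditioned medium after compound and ran 24 hr.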

The nature of experiment [15]: qHTS assay to identify small molecule agonists of the sonic hedgehog signaling (Shh) pathway (AID 1259368; calls by dose curve;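 also: NIH/3T3-derived 3T3Gli1-Luc cells carrying a stable Gli1-driven firefly luciferase reporter; series mostly up to about 92 µM; nearly all actives have a fitted effect of over 15% in size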). Put shortly: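 Read-out: firefly luciferase luminescence from a Gli1 response element reporter stably integrated in NIH/3T3-derived 3T3Gli1-Luc cells, measured 30 min at room temperature after reagent addition. Compound exposure lasted 24 hr at 37 C, 5% CO2.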

Experiment [16] in a line: qHTS assay to identify small molecule antagonists of the sonic hedgehog signaling (Shh) pathway (AID 1259369; calls by dose curve; also: nearly all actives have a fitted effect of over 45% in size). Put shortly:
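Luminescence readout: firefly Luc under Gli1 response element in 3T3Gli1-Luc cells (NIH/3T3 clone). Antagonist mode, stimulation by conditioned medium; compound exposure 24hr at 37 C, 5% CO2.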

Experiment [17] deals with Estrogen receptor beta (Homo sapiens) (UniProt Q92731). Briefly: qHTS assay to identify small molecule agonists of the estrogen receptor beta (ER-beta) signaling pathway (AID 1259377; active = well fitted activation curve with a large enough effect in the signal ratio in the repeat runs, not every such curve was filed as active; the % refers to the signal ratio). Put shortly:
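A UAS-controlled beta-lactamase reporter in ER-beta-UAS-bla HEK293T cells reports receptor activation. Compounds act for 16 hr at 37C in 2% charcoal-stripped serum, and a FRET substrate is read by fluorescence after 2 hours.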

Experiment [18] has the same target. Briefly: qHTS assay to identify small molecule antagonists of the estrogen receptor beta (ER-beta) signaling pathway (AID 1259378; active = well fitted inhibition curve with a large enough effect in the signal ratio in the repeat runs, not every such curve was filed as active; the % refers to the signal ratio; also: potency is read from the fitted curve at half-maximal effect). The gist of the method: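 Antagonist mode: compounds added to beta-lactamase reporter HEK293T ER-beta-UAS cells stimulated with E2 (1nM final), 16 hr at 37C. LiveBLAzer B/G FRET substrate, 2 hours room temperature, fluorescence read-out.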

Experiment [19] is described as follows: qHTS assay to identify small molecule antagonists of the estrogen receptor alpha (ER-alpha) signaling pathway using the BG1 cell line in the presence of 0.1 nM 17-beta-estradiol - cell viability counter screen (AID 1259241). Also: nearly all actives have a fitted effect of over 40% in size. The gist of the method: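 The cell line endogenously expresses full-length ER-alpha and carries four EREs driving luciferase. Cells are cultured 5 days hormone-free, treated 22 hr with compounds and 0.1 nM estradiol, then viability is read by fluorescence.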

Each structure is given as a SMILES string. Values without a mark were called inactive. Results filed as inconclusive are left out. The source made the active and inactive calls. Unless noted, calls follow the shape of the dose curve; as a rule, active = well fitted curve in the direction sought with a large enough effect in the repeat runs; inconclusive = weak or mixed curves; inactive = no such curve, though single readings can be large; an effect the other way counts as inactive or inconclusive.
% is scaled to controls: 0 for no effect and ±100 for the full control effect.

Estrogen receptor (Homo sapiens), sequence (P03372 whole entry, looked up): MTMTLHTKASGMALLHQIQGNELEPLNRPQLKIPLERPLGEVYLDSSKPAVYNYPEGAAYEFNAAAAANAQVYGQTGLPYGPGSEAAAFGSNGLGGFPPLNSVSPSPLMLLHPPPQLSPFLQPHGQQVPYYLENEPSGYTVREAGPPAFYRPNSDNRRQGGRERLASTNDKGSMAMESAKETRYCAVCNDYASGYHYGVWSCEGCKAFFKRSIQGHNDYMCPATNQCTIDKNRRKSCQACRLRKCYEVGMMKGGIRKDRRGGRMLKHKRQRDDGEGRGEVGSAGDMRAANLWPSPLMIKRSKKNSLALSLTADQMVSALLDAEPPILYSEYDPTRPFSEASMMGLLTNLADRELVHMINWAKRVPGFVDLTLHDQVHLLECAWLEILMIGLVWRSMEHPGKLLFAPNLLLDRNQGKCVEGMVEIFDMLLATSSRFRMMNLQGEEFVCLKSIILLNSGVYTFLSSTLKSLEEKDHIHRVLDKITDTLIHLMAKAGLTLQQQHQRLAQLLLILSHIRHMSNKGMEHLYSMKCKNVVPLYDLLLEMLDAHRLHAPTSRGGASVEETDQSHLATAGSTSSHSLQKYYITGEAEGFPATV
Estrogen receptor beta (Homo sapiens), sequence (Q92731 whole entry, looked up): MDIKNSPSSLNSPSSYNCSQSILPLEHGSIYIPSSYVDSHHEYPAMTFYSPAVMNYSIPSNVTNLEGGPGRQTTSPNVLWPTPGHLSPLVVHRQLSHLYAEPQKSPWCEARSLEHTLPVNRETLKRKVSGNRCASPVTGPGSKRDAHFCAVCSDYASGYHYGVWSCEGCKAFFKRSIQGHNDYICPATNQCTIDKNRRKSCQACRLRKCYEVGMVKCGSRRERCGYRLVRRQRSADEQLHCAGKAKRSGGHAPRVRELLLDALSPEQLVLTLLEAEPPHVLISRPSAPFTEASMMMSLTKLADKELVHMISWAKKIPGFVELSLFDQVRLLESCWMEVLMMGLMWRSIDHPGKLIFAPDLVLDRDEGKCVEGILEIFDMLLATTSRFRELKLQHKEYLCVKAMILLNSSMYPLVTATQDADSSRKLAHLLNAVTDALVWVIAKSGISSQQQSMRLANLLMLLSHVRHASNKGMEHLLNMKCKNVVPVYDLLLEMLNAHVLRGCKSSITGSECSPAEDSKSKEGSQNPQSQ
Androgen receptor (Homo sapiens), sequence (P10275 whole entry, looked up): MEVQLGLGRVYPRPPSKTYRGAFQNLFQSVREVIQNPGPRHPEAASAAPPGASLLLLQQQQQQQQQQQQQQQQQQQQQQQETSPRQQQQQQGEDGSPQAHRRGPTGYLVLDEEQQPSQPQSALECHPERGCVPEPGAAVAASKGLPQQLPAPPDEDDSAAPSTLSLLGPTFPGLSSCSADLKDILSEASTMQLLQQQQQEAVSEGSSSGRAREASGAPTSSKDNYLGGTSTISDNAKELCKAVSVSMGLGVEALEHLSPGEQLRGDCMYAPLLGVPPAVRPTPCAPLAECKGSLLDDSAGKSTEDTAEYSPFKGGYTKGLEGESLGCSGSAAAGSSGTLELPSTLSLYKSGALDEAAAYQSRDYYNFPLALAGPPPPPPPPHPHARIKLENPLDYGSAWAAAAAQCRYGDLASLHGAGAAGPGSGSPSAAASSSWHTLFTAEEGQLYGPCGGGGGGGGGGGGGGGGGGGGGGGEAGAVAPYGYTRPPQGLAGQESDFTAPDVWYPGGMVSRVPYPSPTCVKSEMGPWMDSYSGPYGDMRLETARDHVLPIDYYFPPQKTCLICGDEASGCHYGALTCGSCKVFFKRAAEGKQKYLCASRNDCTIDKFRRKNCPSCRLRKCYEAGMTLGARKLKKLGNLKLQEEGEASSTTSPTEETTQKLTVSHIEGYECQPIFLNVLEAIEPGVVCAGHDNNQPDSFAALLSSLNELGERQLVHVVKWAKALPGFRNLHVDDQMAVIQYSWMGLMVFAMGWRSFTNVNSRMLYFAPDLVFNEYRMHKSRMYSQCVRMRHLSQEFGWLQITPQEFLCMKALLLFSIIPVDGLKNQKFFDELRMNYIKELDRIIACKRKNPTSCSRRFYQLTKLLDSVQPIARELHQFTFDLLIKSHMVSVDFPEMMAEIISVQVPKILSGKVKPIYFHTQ

On to `Clc1ccc2c(Cl)ccnc2c1`, for which the Potency result in experiment [1], in experiment [2], in experiment [3], in experiment [4], in experiment [5] and in [6] was “inactive” throughout. Moreover, the Potency entry in [7], in [8], in experiment [9], in [10], in [11] and in experiment [12] was “inactive” throughout. The Potency result in experiment [13], in experiment [14], in [15], in [16] and in experiment [18] was “inactive” each time. Also, in [17], the result was inactive.
With `C=C(C)CCO`, the Potency result in experiment [1], in [2], in [3], in [4], in [6] and in experiment [7] was “inactive” in each case. The Potency result in experiment [19], in experiment [8], in [9], in experiment [10], in experiment [11] and in experiment [12] was “inactive” in each case. The Potency result in [13], in experiment [14] and in experiment [15] was “inactive” each time.
For `Nc1ccc2c(S(=O)(=O)O)cccc2c1S(=O)(=O)O`, the Potency result in experiment [1], in [2], in [3], in experiment [4], in [6] and in experiment [7] was “inactive” each time. Moreover, the Potency entry in experiment [19], in experiment [8], in experiment [9], in [11], in experiment [12] and in experiment [13] was “inactive” throughout. For the same compound, the Potency entry in experiment [14], in experiment [15] and in experiment [16] was “inactive” throughout.
On to `O=C1CCC/C=C\CCCCCCCCCC1`, for which the Potency result in [1], in [2], in experiment [3], in [4], in experiment [5] and in [6] was “inactive” throughout. Moreover, the Potency result in [7], in [19], in experiment [8], in experiment [11], in [12] and in [13] was “inactive” in each case. Further, the Potency result in experiment [15] and in experiment [18] was “inactive” in each case. In experiment [17], the outcome was inactive.
On to `CC1(C)[C@H](C(=O)OCc2cccc(Oc3ccccc3)c2)[C@@H]1C=C(Cl)Cl`, for which the Potency result in [1], in experiment [2], in [3], in experiment [4], in experiment [6] and in experiment [7] was “inactive” each time. The Potency result in [19], in experiment [8], in experiment [9], in experiment [10], in experiment [11] and in experiment [12] was “inactive” each time. The Potency result in [13], in experiment [14], in experiment [15] and in experiment [16] was “inactive” each time.
Consider `O=C(O)CN(CCCN(CC(=O)O)CC(=O)O)CC(=O)O`, for which the values for the cytotoxicity increase in experiment [1] and in [7] were -4.96% [at 15.8 µM] and -1.45% [at 15.8 µM], respectively. Moreover, the activity change, negative = cytotoxic in experiment [2] was -11.5% [at 15.8 µM]. Also, the activity change, negative = cytotoxicity in [3] is -9.03% [at 15.8 µM]; in experiment [4] it was -4.97% [at 15.8 µM]; in [6], -28.3% [at 15.8 µM]; in experiment [12], -1.94% [at 19 µM]. Besides, the activity change is 0.612% [at 15.8 µM, active compounds read high] in experiment [5] and -1.26% [at 18.9 µM, active compounds read high] in [15]. The viability change, negative = cytotoxic in experiment [8] was 0.128% [at 19 µM]; in experiment [13] it was -10.7% [at 19 µM]; in experiment [14] it was -4.5% [at 19 µM]. For the same compound, the activity, negative = inhibition in experiment [9] was 1.14% [at 19 µM]. The figures for the activity change, negative = inhibition in experiment [10] and in experiment [11] were -0.399% [at 19 µM] and 1.25% [at 19 µM], respectively. Moreover, in experiment [17], the activation was -3.28% [at 19 µM]. In addition, the Potency in experiment [18] was 2.31 µM (active).
`O=C1OCc2ccccc21`: the Potency entry in experiment [1], in [2], in [3], in experiment [4], in experiment [6] and in experiment [7] was “inactive” throughout. The Potency result in [19], in experiment [8], in [9], in experiment [10], in [11] and in [12] was “inactive” each time. Further, the Potency result in experiment [13], in experiment [14], in experiment [15], in experiment [16] and in experiment [18] was “inactive” in each case. Also, the compound was called inactive in experiment [17].
